PubChem BioAssay AID1159580 (chemical genetic matrix, 2015)
Where “and” joins values, the source holds several entries; their conditions need not be identical. Equal entries are not always repeated. Hit rate of the full screen: of about 5,500 compounds, about 2,000 (36%) were called active. About 18% were inconclusive and are not listed. Rule as the data show it: active = normalized growth mostly below about 0.91 (no sharp cut-off); inconclusive = no clear call, values can overlap the other calls; inactive = mostly above about 0.92. The list shows a part of the results.

Test: chemical genetic growth profiling, strain panel (AID 1159580);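 also: tested at 20 µM; growth read once vehicle control cultures reached saturation at 30 °C; 1 = growth at the plate median or of vehicle wells; lower values mean less growth of the strain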
Conditions: S. cerevisiae deletion strains, growth OD

Measured: normalized growth

COCCOC(=O)C1=C(C)NC(C)=C(C(=O)OC(C)C)C1c1cccc([N+](=O)[O-])c1 (stereo not given)
inactive: locus YAL013W, strain DEP1, hits give low values 1.01 | locus YAL021C, strain ccr4, hits give low values 1.04 | locus YAL026C, strain drs2, hits give low values 1.02 | locus YAL030W, strain snc1, hits give low values 1.02 | locus YAL040C, strain CLN3, hits give low values 1 | locus YBL061C, strain skt5, hits give low values 1.02 | locus YBR009C, strain hhf1, hits give low values 0.988 | locus YBR021W, strain FUR4, hits give low values 1.01 | locus YBR023C, strain chs3, hits give low values 1.02 | locus YBR171W, strain sec66, hits give low values 1.02 | locus YBR229C, strain ROT2, hits give low values 0.999 | locus YBR231C, strain swc5, hits give low values 0.996 | locus YBR279W, strain paf1, hits give low values 0.992 | locus YCL011C, strain gbp2, hits give low values 1.02 | locus YCL016C, strain dcc1, hits give low values 1.01 | locus YCL029C, strain bik1, hits give low values 1.02 | locus YCL061C, strain MRC1 (second series), hits give low values 1.01 | locus YCL069W, strain vba3, hits give low values 1.02 | locus YCR088W, strain abp1, hits give low values 1.01 | locus YDL005C, strain med2, hits give low values 1.01 | locus YDL035C, strain GPR1, hits give low values 1.01 | locus YDL040C, strain nat1, hits give low values 0.999 | locus YDL074C, strain BRE1, hits give low values 0.996 | locus YDL101C, strain DUN1, hits give low values 1.01 | locus YDL134C, strain PPH21, hits give low values 1.01 | locus YDL185W, strain tfp1, hits give low values 1.02 | locus YDL192W, strain arf1, hits give low values 1.02 | locus YDR001C, strain nth1, hits give low values 1.01 | locus YDR069C, strain doa4, hits give low values 0.982 | locus YDR101C, strain arx1, hits give low values 1.01 | locus YDR137W, strain rgp1, hits give low values 0.925 | locus YDR150W, strain NUM1, hits give low values 1.01 and 0.999 | locus YDR159W, strain sac3, hits give low values 0.967 | locus YDR162C, strain NBP2, hits give low values 0.992 | locus YDR195W, strain ref2 1.01 | locus YDR297W, strain sur2, hits give low values 1.01 | locus YDR318W, strain mcm21, hits give low values 1.01 | locus YDR334W, strain swr1, hits give low values 1 | locus YDR335W, strain msn5, hits give low values 1.01 | locus YDR363W, strain ESC2, hits give low values 1.01 | locus YDR388W, hits give low values 1.01 | locus YDR392W, strain spt3, hits give low values 0.977 | locus YDR502C, strain sam2, hits give low values 1 | locus YEL003W, strain gim4, hits give low values 1.01 | locus YEL037C, strain rad23, hits give low values 1.01 | locus YEL061C, strain CIN8 (second series), hits give low values 1 | locus YEL061C, strain CIN8, hits give low values 1 | locus YER002W, strain NOP16, hits give low values 0.993 | locus YER015W, strain faa2, hits give low values 1.01 | locus YER016W, strain bim1, hits give low values 0.989 | locus YER110C, hits give low values 1.02 | locus YER111C, strain swi4, hits give low values 1.02 | locus YER155C, strain BEM2 (second series), hits give low values 1.03 | locus YER155C, strain BEM2, hits give low values 1.02 | locus YER167W, strain BCK2, hits give low values 1.01 | locus YFR010W, strain ubp6, hits give low values 1.01 | locus YGL078C, strain dbp3, hits give low values 1.01 | locus YGL086W, strain mad1, hits give low values 0.992 | locus YGL167C, strain pmr1, hits give low values 1 | locus YGL173C, strain kem1, hits give low values 1.01 | locus YGL227W, strain vid30, hits give low values 1.03 | locus YGL240W, strain doc1, hits give low values 0.984 | locus YGL248W, strain PDE1, hits give low values 1 | locus YGL253W, strain hxk2, hits give low values 1.01 | locus YGR078C, strain PAC10, hits give low values 1 and 0.918 | locus YGR135W, strain pre9, hits give low values 0.997 | locus YGR229C, strain SMI1, hits give low values 1 | locus YGR252W, strain gcn5, hits give low values 0.961 | locus YHR013C, strain ard1, hits give low values 1.02 | locus YHR027C, strain rpn1, hits give low values 1.01 | locus YHR030C, strain SLT2, hits give low values 1.01 and 0.955 | locus YHR079C, strain IRE1 (second series), hits give low values 1 | locus YHR079C, strain IRE1, hits give low values 0.95 | locus YHR094C, strain hxt1, hits give low values 1.01 | locus YHR129C, strain ARP1, hits give low values 0.999 | locus YHR142W, strain chs7, hits give low values 1.04 | locus YHR200W, strain rpn10, hits give low values 1.02 | locus YIL066C, strain RNR3, hits give low values 1.01 | locus YIL073C, strain SPO22, hits give low values 1.04 | locus YIL125W, strain kgd1, hits give low values 1.01 | locus YIR030C, strain dcg1, hits give low values 1.01 | locus YJL092W, strain hpr5, hits give low values 1.02 | locus YJL095W, strain BCK1 (second series), hits give low values 1.02 | locus YJL095W, strain BCK1, hits give low values 1 and 0.972 | locus YJL115W, strain asf1, hits give low values 1.02 | locus YJL129C, strain trk1, hits give low values 0.987 | locus YJL134W, strain LCB3, hits give low values 1.01 | locus YJL154C, strain vps35, hits give low values 1 | locus YJL164C, strain tpk1, hits give low values 1.02 | locus YJL166W, strain qcr8, hits give low values 1.02 | locus YJL168C, strain set2, hits give low values 1.01 | locus YJL187C, strain SWE1 (second series), hits give low values 1 | locus YJL187C, strain SWE1, hits give low values 1.01 | locus YJR043C, strain POL32, hits give low values 0.999 | locus YJR066W, strain TOR1, hits give low values 0.946
